Measurements: PubChem BioAssay (NCATS)
Inconclusive results are not listed. Calls of active or inactive are those of the source. The call rests on the fitted dose curve; in most records, active means well fitted inhibition curve with a large enough effect; inconclusive means small, poorly fitted or top-dose-only effect; inactive means flat fitted curve, though single readings scatter.
Potency means the concentration at half of the fitted maximal effect.

These compounds were tested against Luciferin 4-monooxygenase (Photinus pyralis) (UniProt P08659) (assay: Biochemical firefly luciferase enzyme assay for NPC (AID 624030; further: nearly all actives have a fitted effect of over 70% in size;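 on activity change, negative = inhibition: 0% = DMSO and -100% = full luciferase inhibition by PTC124 control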)). Conditions: purified P. pyralis luciferase, luminescence, 5 min; series mostly up to 58.6 µM; activity change, negative = inhibition: at the top concentration.
Chain of Luciferin 4-monooxygenase (Photinus pyralis) (P08659 whole entry, looked up): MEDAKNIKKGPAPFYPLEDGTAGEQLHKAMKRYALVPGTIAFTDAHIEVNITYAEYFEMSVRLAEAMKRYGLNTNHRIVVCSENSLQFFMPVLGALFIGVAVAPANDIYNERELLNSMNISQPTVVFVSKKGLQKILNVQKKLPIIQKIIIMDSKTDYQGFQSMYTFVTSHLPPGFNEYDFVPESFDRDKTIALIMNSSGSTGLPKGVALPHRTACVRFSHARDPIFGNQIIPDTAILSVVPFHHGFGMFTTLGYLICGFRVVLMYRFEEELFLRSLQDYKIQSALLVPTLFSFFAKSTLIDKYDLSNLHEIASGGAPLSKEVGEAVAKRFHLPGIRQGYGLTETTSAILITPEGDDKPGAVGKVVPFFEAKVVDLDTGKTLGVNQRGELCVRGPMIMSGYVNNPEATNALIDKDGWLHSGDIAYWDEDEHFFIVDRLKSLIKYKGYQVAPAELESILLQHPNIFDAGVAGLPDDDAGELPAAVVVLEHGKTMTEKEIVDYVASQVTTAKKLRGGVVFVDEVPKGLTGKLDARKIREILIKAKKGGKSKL
Source text: Charcot-Marie-Tooth-Association [CMTA] National Center for Advancing Translational Sciences [NCATS] Charcot-Marie-Tooth (CMT) disease was first characterized by Jean-Martin Charcot and Pierre Marie in France and, independently, by Howard Henry Tooth in England in 1886. CMT is one of the most common inherited neurological diseases, affecting approximately 1 in 2,500 Americans. […] The most prevalent type of CMT is known as CMT1A and caused by a duplication of the PMP22 gene which leads to over-expression of this protein. PMP22 is a glycosylated intrinsic membrane protein accounting for 2-5% of the myelin protein content, and its over-expression results in demyelination and subsequently axonal loss. A pair of cellular transcription-based assays was developed in the S16 rat Schwann cell lines (Hai, M., et al., 2002) stably transfected with orthogonal reporters - firefly luciferase (Fluc) and beta-lactamase (beta-Lac) - whose expression is driven by an intronic regulatory element of the PMP22 gene (Jones, E.A., et al., 2011) to recapitulate endogenous expression of PMP22. A comprehensive library of approved drugs, the NCGC Pharmaceutical Collection (Huang, R., et al., 2011), was screened in the cross-validating platform of the orthogonal reporter assays to identify drug modulators inhibitory towards PMP22 expression. A set of counter-screens was devised to address non-specific activity of the library. An ATP-dependent CellTiter-Glo assay (developed by Promega Corp) was utilized to control cell viability. In addition, biochemical Fluc enzyme assay was performed to assess direct inhibition of the Fluc enzymatic activity. References Hai, M., Muja, N., DeVries, G.H., Quarles, R.H. and Patel, P.I. Comparative analysis of Schwann cell lines as model systems for myelin gene transcription studies. J Neurosci Res, 2002. 69(4): pp 497-508 Huang, R., Southall, N., Wang, Y., Yasgar A., Shinn P., Jadhav, A. , Nguyen, D.-T. and Austin, C.P., The NCGC pharmaceutical collection: a comprehensive resource of clinically approved drugs enabling repurposing and chemical genomics. Sci Transl Med, 2011. 3(80): p. 80ps16.
Compounds were transferred to the plates in 23nl, and one microliter/well luciferase enzyme-buffer solution (10 nM P. pyralis luciferase and 50 mM Tris Acetate final concentrations) was dispensed yielding a final reaction volume of […]. Luciferase luminescence was measured by a ViewLux plate reader within 5 minutes of enzyme-buffer addition. The % activity was determined by normalizing to the average readings of PTC124 (a positive control) relative to DMSO (0% Activity). The concentration-effect curves were then classified based on curve quality (r2), response magnitude and degree of measured activity.
With `CC(CCc1ccccc1)NC(C)C(O)c1ccc(O)cc1` (stereo not given) the “activity change, negative = inhibition” value was 5.69% (inactive).
With `CN1CCN(C(=O)O[C@H]2c3nccnc3C(=O)N2c2ccc(Cl)cn2)CC1` the “activity change, negative = inhibition” value was 0.415% (inactive).
`CCOC(=O)C1(c2ccccc2)CCN(CCC(C#N)(c2ccccc2)c2ccccc2)CC1` was tested, and the Potency was “inactive”.
For `CCN(C(C)=O)c1cccc(-c2ccnc3c(C#N)cnn23)c1`, the “activity change, negative = inhibition” value was 5.21% (inactive).
With `O=C1NCN(c2ccccc2)C12CCN(CC1COc3ccccc3O1)CC2` (stereo not given) the “activity change, negative = inhibition” value was -0.39% (inactive).
`c1ccc2c(c1)Nc1ccccc1S2` was tested, and the Potency was “inactive”.
For `Nc1ccncc1`, the “activity change, negative = inhibition” value was 0.728% (inactive).
For `NP(N)(=O)NC(=O)c1ccc(F)cc1`, the “activity change, negative = inhibition” value was 27.1% (inactive).
`c1ccc2c(c1)OCC(C1=NCCN1)O2` (stereo not given) was tested, and the “activity change, negative = inhibition” value was 1.35% (inactive).
With `Cc1ccc2c(n1)Oc1ccc(C(C)C(=O)OCC(=O)N(C)C)cc1C2` (stereo not given) the Potency was 14.4 µM (active).
In the case of `C[C@]12C/C(=C/O)C(=O)C[C@@H]1CC[C@@H]1[C@@H]2CC[C@@]2(C)[C@H]1CC[C@]2(C)O`, the “activity change, negative = inhibition” value is reported as -6.93% (inactive).
With `CCC1(C2=NCCN2)Cc2ccccc2O1` (stereo not given) the “activity change, negative = inhibition” value was 1.49% (inactive).
`NCC(O)c1ccc(O)cc1` (stereo not given) was tested, and the “activity change, negative = inhibition” value was -0.23% (inactive).
In the case of `CC(=O)[C@H]1CC[C@H]2[C@@H]3CC[C@H]4C[C@](C)(O)CC[C@]4(C)[C@H]3CC[C@]12C`, the “activity change, negative = inhibition” value is reported as -3.35% (inactive).
In the case of `CC(C)(N)Cc1ccc(Cl)cc1`, the “activity change, negative = inhibition” value is reported as -0.575% (inactive).
In the case of `CCN(CC)CCN1C(=O)CN=C(c2ccccc2F)c2cc(Cl)ccc21`, the “activity change, negative = inhibition” value is reported as 3.84% (inactive).
In the case of `CC(=O)[C@H]1CC[C@H]2[C@@H]3CC[C@H]4C[C@H](O)CC[C@]4(C)[C@H]3C(=O)C[C@]12C`, the “activity change, negative = inhibition” value is reported as 1.66% (inactive).
For `CC(C)=CCOc1c2occc2cc2ccc(=O)oc12`, the “activity change, negative = inhibition” value was -6.22% (inactive).
With `O=[N+]([O-])c1cc([As](=O)(O)O)ccc1O` the “activity change, negative = inhibition” value was 0.0195% [at 24.9 µM] (inactive).
In the case of `NN=C(N)N`, the “activity change, negative = inhibition” value is reported as -1.29% (inactive).
For `Cc1cccc(C)c1NC(=O)CN1CCCC1=O`, the “activity change, negative = inhibition” value was -2.27% (inactive).
`C=C1CC[C@@]2(O)[C@H]3Cc4ccc(O)c5c4[C@@]2(CCN3CC2CC2)[C@H]1O5` was tested, and the “activity change, negative = inhibition” value was 0.417% (inactive).
With `CN1CCN(C2=Nc3cc(Cl)ccc3Nc3ccccc32)CC1` the “activity change, negative = inhibition” value was 42.7% (inactive).
With `Oc1ccccc1-c1ccccc1` the “activity change, negative = inhibition” value was -4.76% (inactive).
In the case of `COc1ccc(C(=O)c2c(C)n(CCN3CCOCC3)c3ccccc23)cc1`, the “activity change, negative = inhibition” value is reported as -11.3% (inactive).
With `CC(=O)Nc1cc([As](=O)(O)O)ccc1O` the “activity change, negative = inhibition” value was 0.916% (inactive).
With `c1ccc(C2CC2)c(OCC2=NCCN2)c1` the “activity change, negative = inhibition” value was 2.48% (inactive).
With `NCC1(CC(=O)O)CCCCC1` the “activity change, negative = inhibition” value was 0.552% [at 24.9 µM] (inactive).
With `O=C(O)c1ccc2[nH]cc(CCCCN3CC=C(c4ccccc4)CC3)c2c1` the “activity change, negative = inhibition” value was -1.1% (inactive).
`COc1ccccc1N1CCNCC1` was tested, and the “activity change, negative = inhibition” value was 1.34% (inactive).
For `CC[C@@H](CO)NC(=O)[C@@H]1C=C2c3cccc4c3c(cn4C)C[C@H]2N(C)C1`, the “activity change, negative = inhibition” value was 4.3% (inactive).
In the case of `CN1C(=S)CN=C(c2ccccc2)c2cc(Cl)ccc21`, the “activity change, negative = inhibition” value is reported as -2.58% (inactive).
In the case of `COc1ccc(C(CN(C)C)C2(O)CCCCC2)cc1` (stereo not given), the “activity change, negative = inhibition” value is reported as 0.931% (inactive).
With `FC(F)(F)c1cccc(C2=CCN(CCc3ccc4ccccc4c3)CC2)c1` the “activity change, negative = inhibition” value was -1.1% (inactive).
With `CCOP(=S)(OCC)Oc1cc(C)nc(C(C)C)n1` the “activity change, negative = inhibition” value was -3.18% (inactive).
For `CCCC1CCCCN1` (stereo not given), the “activity change, negative = inhibition” value was -5.95% (inactive).
With `CCC(COC(=O)c1cc(OC)c(OC)c(OC)c1)(c1ccccc1)N(C)C` (stereo not given) the “activity change, negative = inhibition” value was 2.38% (inactive).
In the case of `O=c1[nH]c2ccccc2n1CCCN1CCC(n2c(=O)[nH]c3cc(Cl)ccc32)CC1`, the “activity change, negative = inhibition” value is reported as 3.79% (inactive).
`Fc1ccc(C(OCCN2CCN(CCCc3ccccc3)CC2)c2ccc(F)cc2)cc1` was tested, and the “activity change, negative = inhibition” value was 13.5% (inactive).
With `Cc1ncc(CNC(=O)N(CCCl)N=O)c(N)n1` the “activity change, negative = inhibition” value was 0.355% (inactive).
